The values below come from the OligoGym collection.
Also: reference of the scale not given here.

The target in one assay is NEFH. Briefly: pooled miR-30 sensor sort-seq; sequence = guide strand. Conditions: shRNA.
In turn, TTTTTTCTTATCTTCAGCCTCT returned a sensor-assay potency score (higher = more potent) of 0.587.

In turn, TTGGTGTCTTTTTTCTCCGGTG showed a sensor-assay potency score (higher = more potent) of -0.602.

In turn, TTGGCTTCTTCCTTCACTGGGG gave a sensor-assay potency score (higher = more potent) of 0.0706.

As to TCTCTTGCTAACATATTGCTAA, the sensor-assay potency score (higher = more potent) is -0.697.

A further assay concerns the target NEIL1. The description is as above. Conditions: shRNA.
For the sequence TATCTTCTGGCTCAGGGTCAGC, the sensor-assay potency score (higher = more potent) was -1.69.

TTTCGTAGCACACTCTCCCTGA yielded a sensor-assay potency score (higher = more potent) of 0.529.

TCTGTCCTCAGGACTCAGCTGT yielded a sensor-assay potency score (higher = more potent) of -0.0425.

Regarding TACTCCTGCAAGACACAGGGCC, the sensor-assay potency score (higher = more potent) is -0.384.

TTCTTTTTGCGGGACTTGCGCC had a sensor-assay potency score (higher = more potent) of -1.12.

Turning to ATGTCAGCCTTGACCTTCCGGG, the sensor-assay potency score (higher = more potent) is -0.984.

TGAACTGCTGGTACTCCTGCAA showed a sensor-assay potency score (higher = more potent) of -0.0198.

For TTGGTCCTTATCTTCTGGCTCA, the sensor-assay potency score (higher = more potent) was -0.526.

The sequence TGAGTGACATAGCTCCAGCAGG had a sensor-assay potency score (higher = more potent) of -1.15.

In turn, TTGCAGTCCTCTTAGGAAGGTC returned a sensor-assay potency score (higher = more potent) of -0.51.

TGGGATGTCAGCCTTGACCTTC had a sensor-assay potency score (higher = more potent) of -1.09.

The sequence TCTTAGGAAGGTCTCTCTTTGC registered a sensor-assay potency score (higher = more potent) of -1.22.
